The values that follow come from PubChem BioAssay (NCI).

Structures are written as SMILES. “And” between values parts separate entries of the source, which are not always exact repeats. Identical values can stand only once. About 79,000 compounds went through this panel and 15% of them were active in at least one assay; those are over-represented in the sample as a whole. Unmarked numbers belong to inactive results. The source made the active and inactive calls. No stated cut-off is given here; in the data, active means growth inhibition above about 70%; inactive means the rest.

A short description of one assay: NCI Yeast Anticancer Drug Screen. Data for the bub3 strain (AID 167). To be noted: S. cerevisiae bub3 mutant strain, at 5.0 µM (retest, dose inferred, filed as 0.5), stronger effect = higher value. Put shortly:
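Steps: expose the mutant yeast strain to compound; grow alongside vehicle-treated cultures; measure growth; express inhibition against the vehicle cultures.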
For the compound `CSc1nnc(SC)nn1`, the growth inhibition was 34%.
On the same count and under the same terms, to `COc1cc(/C=C2\CCC/C(=C\c3ccc(O)c(OC)c3)C2=O)ccc1O` belongs 1%; to `CN(C)CCNC(=O)c1cccc2cc([N+](=O)[O-])ccc12`, 8%.
On the same count and under the same terms, to `CCC(C)(C)c1ccc(Oc2cccc(C(=O)O)c2)cc1` belongs -17%; to `CCCCCCSc1ncnc2[nH]ncc12`, 11%; to `CC(=O)Nc1ccc(/C=C/[N+](=O)[O-])cc1`, -61%.
On the same count and under the same terms, to `CCOC(=O)c1[nH]n(-c2ccccc2)c(=O)c1C=NC(=S)C(N)=S` belongs -27%; to `CCCC(O)C1CC(C(C)C)CCC1C` (centres undefined), -2%.
Turning to `O=[n+]1c2ccccc2n([O-])c2cc(Br)ccc21`, the growth inhibition is 63%.
Still for that read-out and setting: to `CN(C)CCNC(=O)c1cccc2c1Oc1c(cccc1[N+](=O)[O-])O2` belongs 20%; to `Nc1ncc(-c2ccc(Br)cc2)s1`, -18%; to `Cc1cc2cc3cc(C)c(N)cc3nc2cc1N`, 23%.
As for `CC12C(=O)OC(=O)C(c3ccccc31)c1ccccc12`, the growth inhibition was 28%.
For `c1ccc2c(OCC3CO3)cccc2c1` (centres undefined), the growth inhibition is -12%.
As for `CCOC(=N)c1ccc(O)c(OC)c1`, the growth inhibition was 30%.
The same measure, in the same setting: to `Nc1cc(N)c(N=Nc2cccc3c(S(=O)(=O)O)cccc23)cc1N=Nc1cc([N+](=O)[O-])ccc1O` belongs 19%; to `COC(=O)Oc1cc(Cl)c(Cl)cc1Cl`, 12%; to `O=C(O)C1CC(c2ccccc2)=NN1c1ccccc1` (centres undefined), -7%.
The same measure, in the same setting: the value for `COc1cc([C@@H]2c3cc4c(cc3[C@@H](Nc3ccc(NC(=O)c5cc([N+](=O)[O-])cn5C)cc3)[C@H]3COC(=O)[C@H]23)OCO4)cc(OC)c1O` was 19% and 42%; that for `O=C(O)c1ccccc1/C=N/N=C1c2ccccc2-c2ccccc21` was -9%.
Consider `O=C1CC(=O)c2ccccc21`, for which the growth inhibition was -4%.
With `Nc1ncnc2c1ncn2C1OC(CO)CC1O` (centres undefined), the growth inhibition was 34% and 22%.

The same assay, now with this note: S. cerevisiae bub3 mutant strain, at 11.0 µM, stronger effect = higher value.
As for `CS(=O)(=O)SCc1ccc([N+](=O)[O-])cc1`, the growth inhibition is 97% (active).
Same read-out and setting: the value for `Cc1csc(=S)n1OC(=O)NC1CCCCC1` was 99% (active); that for `CCOc1ccc(NC(=O)C2=C(C)NC(C)=C(C(=O)Nc3ccc(OCC)cc3)C2c2cccc([N+](=O)[O-])c2)cc1` was 1%; that for `CC(C)(C)N=C(NO)c1ccccc1` was -4%.
Take `CCCCC/C(=C(\C#N)C(=O)OCC)c1ccccc1`: the growth inhibition is 6%.
Turning to `O=C(NCCCl)Sc1ccc(Cl)cc1`, the growth inhibition was 1%.
On the same count and under the same terms, the value for `O=C1Nc2ccc(Br)cc2C1=Nc1ccc2c(c1)OCO2` was -17%.
For the compound `CCC(C)OC(=O)Nc1ccc(C)c(NC(=O)OC(C)CC)c1` (centres undefined), the growth inhibition is -3%.
In the case of `O=C(O)c1cc2ccc(Cl)cc2c(O)c1C1=CCCCC1`, the growth inhibition was -5%.
On the same count and under the same terms, the value for `CN(C)Cc1cc(N=Nc2ccc(Cl)cc2)ccc1OC(=O)c1ccccc1` was -4%.
Still for that read-out and setting: to `CN1CCN(C(=O)/C=C/C(=O)c2ccccc2)CC1` belongs 28%; to `CCCC/C=C/C(C)(C(=O)OCC)C(=O)OCC`, -6%.
On to `Cc1nc(-c2cc3cc([N+](=O)[O-])ccc3oc2=O)cs1`, for which the growth inhibition was -1%.
Still for that read-out and setting: to `Cc1nc2ccccc2nc1NNc1ccccc1` belongs 28%; to `CN(C)[C@@H]1C(=O)C(C(N)=O)=C(O)[C@@]2(O)C(=O)C3=C(O)c4c(O)cccc4C[C@H]3C[C@@H]12`, 5%.
The same measure, in the same setting: to `COc1ccc(NC(=O)CC2SC(=Nc3ccccc3C)NC2=O)c([N+](=O)[O-])c1` (centres undefined) belongs -5%; to `COc1cc(O)c2c(c1O)C(=O)c1cc(C)ncc1C2=O`, 26%; to `CSc1nnc(SC)nn1`, 65%.
For the compound `COc1cc(/C=C2\CCC/C(=C\c3ccc(O)c(OC)c3)C2=O)ccc1O`, the growth inhibition is -2%.
The same measure, in the same setting: the value for `CN(C)CCNC(=O)c1cccc2cc([N+](=O)[O-])ccc12` was -18%.
On the same count and under the same terms, the value for `CCC(C)(C)c1ccc(Oc2cccc(C(=O)O)c2)cc1` was 23%; that for `CCCCCCSc1ncnc2[nH]ncc12` was 9%.
On the same count and under the same terms, to `CC(=O)Nc1ccc(/C=C/[N+](=O)[O-])cc1` belongs 1%; to `CCOC(=O)c1[nH]n(-c2ccccc2)c(=O)c1C=NC(=S)C(N)=S`, -8%.
`CCCC(O)C1CC(C(C)C)CCC1C` (centres undefined): the growth inhibition was -3%.
For the compound `O=[n+]1c2ccccc2n([O-])c2cc(Br)ccc21`, the growth inhibition was 96% (active).
The same measure, in the same setting: to `CN(C)CCNC(=O)c1cccc2c1Oc1c(cccc1[N+](=O)[O-])O2` belongs 13%.
